Among the data in PubChem BioAssay (Tox21) are Potency values, retold here.

The structures appear in SMILES notation. Inconclusive results are not listed. Where a call stands in place of a potency, no number is given. Activity calls are given as the source filed them. The call rests on the fitted dose curve; in most records, active means well fitted inhibition curve with a large enough effect in the signal ratio in the repeat runs (not every such curve was filed as active); inconclusive means weak or mixed curves, or effect the other way; inactive means flat fitted curve, though single readings scatter; the % refers to the signal ratio.
Potency means the concentration at half of the fitted maximal effect.

The nature of this experiment: cAMP Responsive Elements (CRE) small molecule antagonists, cell-based qHTS assay (AID 1963591). The settings on record: CRE-bla HEK293T, beta-lactamase FRET ratio; series mostly up to 92.4 µM. The source says: U.S. Tox21 Program National Center for Advancing Translational Sciences [NCATS] Division of Preclinical Innovation [DPI] U.S. Environmental Protection Agency [EPA] National Institutes of Environmental Health Sciences [NIEHS] National Toxicology Program [NTP] U.S. Food and Drug Administration [FDA] Tox21 Assay Overview: CREB (cyclic-AMP Responsive Element Binding Protein) is a cellular transcription factor. It binds to certain DNA sequences called cAMP Responsive Elements (CRE) and regulates the transcription of the genes. […] This cell line can be used to find agonists/antagonists of the cyclic AMP signaling pathway. The activation of the report gene under culture conditions can be detected by fluorescence intensity. This cell line has been used to screen the Tox21 10K compound library to […].
Tox21 Assay Protocol Summary: CRE-bla Hek 293T cells were suspended in assay medium (DMEM containing 10% dialyzed FBS, 0.1 mM NEAA, 1 mM sodium pyruvate and 25 mM HEPES) and dispensed at 2,000 cells/4 uL /well into 1536-well black wall/clear bottom plates using a Multidrop Combi (ThermoFisher Scientific, Waltham, MA) dispenser. After the assay plates were incubated at 37 C/5% CO2 for 18 hrs, 23 nL of compounds dissolved in DMSO, positive controls or DMSO only was transferred to the assay plate by a pintool workstation (Kalypsys, San Diego, CA), followed by addition of 1 […] uL of 1.25uM NKH477 (0.25 uM as final concentration) in assay medium using a Flying Reagent Dispenser (Aurora Discovery, San Diego, CA). The plates were incubated at 37 C and 5% CO2 for 3 hrs. Then 1 uL of LiveBLAzer B/G FRET substrate (Invitrogen, Carlsbad, CA) was added to each well using Bioraptr Flying Reagent Dispenser (FRD, Aurora Discovery, San Diego, CA). The plates were incubated at room temperature for 2 h.
(qHTS replaces the single test concentration by a dilution series.)
With `Cc1ccc(S(=O)(=O)NC(=O)NN2CCCCCC2)cc1`, the Potency entry is “inactive”.
The same measure for `C=CCNC(N)=S`: “inactive”; for `CN/C(=C\[N+](=O)[O-])NCCSCc1csc(CN(C)C)n1`: “inactive”.
Take `Clc1ccccn1`: the Potency entry is “inactive”.
Turning to `c1ccc2cc(Nc3ccc(Nc4ccc5ccccc5c4)cc3)ccc2c1`, the Potency result is “inactive”.
Consider `CC(=O)OC(C)C`, for which the Potency result is “inactive”.
Turning to `CC1=CC(C)(C)Nc2ccccc21`, the Potency result was “inactive”.
As for `Cc1cn([C@H]2C[C@H](N=[N+]=[N-])[C@@H](CO)O2)c(=O)[nH]c1=O`, the Potency result was “inactive”.
Regarding `Nc1ncn([C@@H]2O[C@H](CO)[C@@H](O)[C@H]2O)c(=O)n1`, the Potency is 40.3 µM (active).
For the compound `COC(=O)c1ccc(C)cc1`, the Potency result is “inactive”.
With `OC(Cn1cncn1)(Cn1cncn1)c1ccc(F)cc1F` the entry was “inactive”.
With `CCCCCCCCCCCCO` the entry was “inactive”; with `O=C(O)CC(O)C(=O)O` (stereo not given), “inactive”; with `O=C(O)c1cccc([N+](=O)[O-])c1`, “inactive”.
In the case of `[Na+]`, the Potency entry is “inactive”.
For `C/C=C1/CC2C=CC1C2` (stereo not given), the Potency result is “inactive”.
With `CN(C)CCOC(C)(c1ccccc1)c1ccccn1` (stereo not given), the Potency result was “inactive”.
In the case of `CC(C)[N+](C)(CCOC(=O)C1c2ccccc2Oc2ccccc21)C(C)C`, the Potency entry was “inactive”.
With `COC(=O)c1cccc(C(=O)OC)c1` the entry was “inactive”; with `CC(=O)OC[C@H]1O[C@@](COC(C)=O)(O[C@H]2O[C@H](COC(C)=O)[C@@H](OC(C)=O)[C@H](OC(C)=O)[C@H]2OC(C)=O)[C@@H](OC(C)=O)[C@@H]1OC(C)=O`, “inactive”.
Regarding `OC[C@H]1O[C@@H](Oc2ccc(O)cc2)[C@H](O)[C@@H](O)[C@@H]1O`, the Potency entry was “inactive”.
`CC1(C)[C@@H](O[C@H]2O[C@H](C(=O)O)[C@@H](O)[C@H](O)[C@H]2O[C@@H]2O[C@H](C(=O)O)[C@@H](O)[C@H](O)[C@H]2O)CC[C@]2(C)[C@H]3C(=O)C=C4[C@@H]5C[C@@](C)(C(=O)O)CC[C@]5(C)CC[C@@]4(C)[C@]3(C)CC[C@@H]12`: the Potency result was “inactive”.
In the case of `C[C@]12CC[C@@H]3c4ccc(O)cc4C[C@@H](CCCCCCCCCS(=O)CCCC(F)(F)C(F)(F)F)[C@H]3[C@@H]1CC[C@@H]2O` (stereo not given in full), the Potency result was “inactive”.
As to `CC(C)c1cccc(C(C)C)c1`, the Potency entry is “inactive”.
`CC(=O)[C@@]1(O)CC[C@H]2[C@@H]3C[C@H](C)C4=CC(=O)C=C[C@]4(C)[C@@]3(F)[C@@H](O)C[C@@]21C`: the Potency entry is “inactive”.
For `CCCCNC(N)=O`, the Potency entry was “inactive”.
Take `CCCCNC(=O)NS(=O)(=O)c1ccc(N)cc1`: the Potency result was “inactive”.
With `CN(C)C(=O)Nc1ccc(Cl)c(Cl)c1` the entry was “inactive”; with `N[C@@H](Cc1cc(I)c(Oc2cc(I)c(O)c(I)c2)c(I)c1)C(=O)O`, “inactive”.
With `Nc1ccc(S(N)(=O)=O)cc1` the entry was “inactive”; with `CCCCCCCC=O`, “inactive”.
Consider `Nc1nc(=S)c2[nH]cnc2[nH]1`, for which the Potency result was “inactive”.
Consider `CCCC(=O)O`, for which the Potency entry was “inactive”.
The same measure for `CCCc1cc(=O)[nH]c(=S)[nH]1`: “inactive”; for `C=C[Si](OCCOC)(OCCOC)OCCOC`: “inactive”.
On to `CC(=O)/C=C/C1=C(C)CCCC1(C)C`, for which the Potency entry is “inactive”.
The same measure for `Nc1ccc2c(c1)C(=O)c1ccccc1C2=O`: “inactive”.
For `C=CCOC(=O)c1ccccc1C(=O)OCC=C`, the Potency entry was “inactive”.
For `Cc1ccc(O)cc1`, the Potency result is “inactive”.
With `COCC(C)N` (stereo not given) the entry was “inactive”.
